# Laboratory results as given in PubChem BioAssay AID2284157 (EPA ToxCast).
# Activity calls are given as the source filed them. Rule for the calls: active = hit-call score of the fitted dose curve at least 0.9, where 1 is the maximum; inactive = score below 0.9.
# Molecular target: human Leukotriene Receptor CysLT1, CYSLTR1 (gene 10800) (UniProt Q9Y271)
# Assay: ERF_FR_GPCR_hCYSLTR1: Eurofins (ERF) G Protein-Coupled Receptor (GPCR) Radioligand Binding LeadHunter Assay for human Leukotriene Receptor CysLT1 Agonism
# Experimental: ERF_FR_GPCR_hCYSLTR1 is a biochemical, single-readout assay that uses extracted gene-proteins in a cell-free assay. Measurements were taken 1 hour after chemical dosing in a 96-well plate. See CysLT1 Human Leukotriene GPCR Binding (Agonist Radioligand) Assay, Cerep.ERF_FR_GPCR_hCYSLTR1 is an assay component calculated from the ERF_FR_GPCR_hCYSLTR1 assay. It is designed to measure radioligand binding using a type of binding reporter as detected by scintillation counting with radiometry technology.Data from the assay component ERF_FR_GPCR_hCYSLTR1 was analyzed at the assay endpoint, ERF_FR_GPCR_hCYSLTR1, in the positive analysis fitting direction relative to DMSO as the negative control and baseline of activity. Using a type of binding reporter, gain-of-signal activity can be used to understand changes in binding as they relate to gene CYSLTR1. To generalize the intended target to other relatable targets, this assay endpoint is annotated to the gpcr intended target family, where the subfamily is leukotriene.
# Human cells are incubated for 60 minutes at room temprature with [3H]LTD4 ligand (0.3 nM) and leukotriene D4 as control inhibitor.Test Sample Requirements: Minimum for 1) Screen: 60 ul of 10 mM stock -OR- 1 mg (pre-weighed) for 10 uM final testing. 2) Dose Response: 90 ul of 10 mM stock -OR- 1 mg (pre-weighed) for a top concentration at 10 uM.
# human Leukotriene Receptor CysLT1, CYSLTR1 (gene 10800), sequence (Q9Y271 whole entry, looked up): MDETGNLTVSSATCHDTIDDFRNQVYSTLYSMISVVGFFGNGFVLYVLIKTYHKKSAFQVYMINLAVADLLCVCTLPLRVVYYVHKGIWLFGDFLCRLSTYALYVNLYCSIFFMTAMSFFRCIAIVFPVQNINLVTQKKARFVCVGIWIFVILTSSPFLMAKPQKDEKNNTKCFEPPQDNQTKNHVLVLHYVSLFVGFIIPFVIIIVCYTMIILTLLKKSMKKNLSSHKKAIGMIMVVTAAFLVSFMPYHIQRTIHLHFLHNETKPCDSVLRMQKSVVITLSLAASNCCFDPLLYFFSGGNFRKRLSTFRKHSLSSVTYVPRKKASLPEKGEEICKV
row,SMILES,AC50
1,O=C(/C=C/c1ccc(O)cc1)CC(=O)/C=C/c1ccc(O)cc1,5 µM (active)
